Laboratory results reported in PubChem BioAssay.

Experiment: mitochondrial membrane potential change in A549 cells, profiling panel, cell-based, JC-1 fluorescence, basal, 24 h, 100 nL (AID 1138);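 note: A549 lung adenocarcinoma cells under basal conditions with no added stimulus; test concentration not given here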
Settings: higher = more signal

| SMILES | z-score |
| --- | --- |
| COCC#Cc1ccc([C@@H]2N[C@H](C(=O)O)CC[C@H]2C)cc1 | 2.23 |
| C#CCCCON=C1[C@H]2CCn3c(=O)n([C@@H](CC)c4ccccc4)c(=O)n3[C@H]2[C@H](O)[C@@H]2O[C@H]12 | 0.351 |
| O=C1CCCC=C1C(O)C1CCCCC1 (configuration not stated) | 0.168 |
| C[C@@H](c1ccccc1)N1C(=O)[C@H]2[C@H]3[C@H](O)[C@H](O)CC(=NOC[C@@H](O)COCc4ccco4)[C@H]3CC[C@H]2C1=O | -0.882 |
| CCOC(=O)[C@H](CC(C)C)NC(=O)CCC1CC(OC(=O)NCCc2ccc(F)cc2)CC2(CCCC(COC(=O)NCc3cccc4ccccc34)O2)O1 (some centres not stated) | 0.755 |
| COC(=O)[C@H](C)NC(=O)CCC1CC(OC(=O)NCCc2ccc(F)cc2)CC2(CCCC(COC(=O)NCCc3ccccc3OC)O2)O1 (some centres not stated) | 0.625 |
| CCOC(=O)CCN1C(=O)[C@H]2[C@H]3[C@H](O)[C@H](O)CC(=NOCC(C)C)[C@@H]3CC[C@H]2C1=O | -0.478 |
| CC[C@@H](c1ccccc1)n1c(=O)n2n(c1=O)[C@H]1[C@H](O)[C@@H]3O[C@@H]3C(=NOCc3ccccc3)[C@H]1CC2 | -1.14 |
| COc1ccc(O[C@H]2C=C[C@@H](c3ccccc3)O[C@@H]2CON=C(C)CCN2CCCc3nc(C)c(C)cc32)cc1 | 1.16 |
| COC(OC)[C@@H](C)[C@H](OC)[C@@H](C)[C@H](OC)c1ccccc1 | 2.15 |
| CC(CCN1CCc2nc(-c3ccccc3)c(-c3ccccc3)cc2C1)=NO[C@@H](C)c1cc(-c2c(C)cc(C)cc2C)no1 | 0.281 |
| CO[C@H]1COC(=O)CCC[C@H](C)[C@H](OC)COC(=O)CC=C[C@@H]1C | -0.904 |
